Our source for the Potency values is PubChem BioAssay (Tox21).

Active and inactive are the calls of the source. Where a call stands in place of a potency, no number is given. Calls come from the whole dose curve; as a rule, active = well fitted activation curve with a large enough effect in the repeat runs; inconclusive = weak or mixed curves; inactive = flat fitted curve, though single readings scatter.

The nature of the assay: Caspase-3/7 induction in CHO-K1 cells by small molecules, qHTS assay (AID 1346980). Note: nearly all actives have a fitted effect of over 15% in size. The following applies: CHO-K1 caspase-3/7 induction, Caspase-Glo luminescence, 17 h; series mostly up to 92.4 µM. An excerpt: National Center for Advancing Translational Sciences [NCATS]
NIH Chemical Genomics Center [NCGC]
U.S. Environmental Protection Agency [EPA]
National Institutes of Environmental Health Sciences [NIEHS]
National Toxicology Program [NTP]
Apoptosis is a process of programmed cell death and plays a central role in the development of multicellular organisms. It is a highly regulated process and induces cell death by activating caspases, which are the members of cysteine aspartic acid-specific protease (caspase) family. Caspases involved in apoptosis are classified by their mechanism of action as initiator caspases (caspase-2, -8, -9 and -10) and executioner caspases (caspase-3, -6, and -7). Inhibition of apoptosis results in number of cancers, autoimmune diseases, inflammatory diseases and viral infection. To identify small molecule compounds that induce apoptosis, a homogeneous, luminescent Caspase-Glo 3/7 assay was used. Wild type CHO-K1 cells were used to screen Tox21 libraries for identifying caspase-3/7 activity inducers.
CHO-K1 cells were dispensed at 1,500 per well in 5uL of culture medium into white solid bottom 1536-well plates (Corning Life Sciences, Corning, NY) using a Multidrop Combi (Thermo Scientific, Waltham, MA) dispenser. The assay plates were incubated at 37 C and 5% CO2 for 5hr, and then 23nL of compounds dissolved in DMSO and positive control were transferred using a Pintool station (Wako, San Diego, CA). The assay plates were incubated at 37C and 5% CO2 for 17hr. For caspase-3/7 activity read, 4uL of Caspase-Glo 3/7 reagent (Promega Corporation, Madison, WI) was added to each well of the assay plates using Flying Reagent Dispenser (FRD, Aurora Discovery, San Diego, CA) and incubated the assay plates at room temperature for 30min. The luminescence signal was quantified using a ViewLux plate reader (Perkin Elmer, Shelton, CT).
(In general: qHTS replaces the single test concentration by a dilution series.)
In the case of `CCCCC(CC)COC(=O)Cl` (stereo not given), the Potency result is “inactive”. The same measure for `OCC(O)CO`: “inactive”; for `CCCCN(CCCC)N=O`: “inactive”. The result for `CC(C)Oc1cc(-n2nc(C(C)(C)C)oc2=O)c(Cl)cc1Cl` reads “inactive”; that for `Oc1c(Cl)c(Cl)c(Cl)c(Cl)c1Cl`, “inactive”. The same measure for `C=CCc1ccc(OC)cc1`: “inactive”.

Regarding `c1nc[nH]n1`, the Potency result is “inactive”. `CCCCCc1cc(O)cc(O)c1`: the Potency entry is “inactive”.

As to `c1cc(OCC2CO2)ccc1Cc1ccc(OCC2CO2)cc1` (stereo not given), the Potency result is “inactive”.

Consider `Nn1cnnc1`, for which the Potency result was “inactive”. The result for `O=C(Nc1ccc(Br)cc1)c1cc(Br)cc(Br)c1O` reads “inactive”; that for `CC1(C)C(C=C(Cl)Cl)C1C(=O)OC(C#N)c1cccc(Oc2ccccc2)c1` (stereo not given), “inactive”. As to `CCCCCCCCCCCOC(=O)c1ccccc1C(=O)OCCCCCCCCCCC`, the Potency result was “inactive”. The same measure for `CCC(=O)O[C@H]1CC[C@H]2[C@@H]3CCC4=CC(=O)CC[C@]4(C)[C@H]3CC[C@]12C`: “inactive”; for `Clc1nc(Cl)nc(Cl)n1`: “inactive”; for `CC(C)(c1cc(Cl)c(O)c(Cl)c1)c1cc(Cl)c(O)c(Cl)c1`: “inactive”.

In the case of `CC(C)(C)c1ccccc1O`, the Potency result was “inactive”. The result for `Oc1ccc(-c2ccccc2)cc1` reads “inactive”; that for `O=C(NC(=O)c1c(F)cccc1F)Nc1ccc(Cl)cc1`, “inactive”. Take `CCCCCCOC(=O)c1ccccc1C(=O)OCCCCCC`: the Potency result is “inactive”. As to `Cc1c(COC(=O)[C@@H]2[C@H](/C=C(\Cl)C(F)(F)F)C2(C)C)cccc1-c1ccccc1`, the Potency result was “inactive”.

For `O=Cc1ccco1`, the Potency entry is “inactive”.

`CC(C)C(=O)OCC(C)(C)C(OC(=O)C(C)C)C(C)C` (stereo not given): the Potency result is “inactive”.

Consider `CN(C)c1ccc(C(=O)c2ccc(N(C)C)cc2)cc1`, for which the Potency result is “inactive”.

With `ClC1C(Cl)C(Cl)C(Cl)C(Cl)C1Cl` (stereo not given), the Potency entry was “inactive”. The result for `CCC(C)(C)c1ccc(O)cc1` reads “inactive”; that for `c1ccc(N=Nc2ccccc2)cc1`, “inactive”. The result for `N#CC(Br)Br` reads “inactive”. The result for `Cc1ccc2c(c1N)C(=O)c1ccccc1C2=O` reads “inactive”; that for `CCOc1cc(C=O)ccc1O`, “inactive”; that for `C=CCN(CC=C)C(=O)C(Cl)Cl`, “inactive”.

For the compound `Oc1cc(Cl)ccc1Cl`, the Potency entry was “inactive”. The result for `O=c1oc2ccccc2c(O)c1C(CC(O)c1ccc(-c2ccc(Br)cc2)cc1)c1ccccc1` (stereo not given) reads “inactive”; that for `CCC(C)(c1ccc(O)cc1)c1ccc(O)cc1`, “inactive”. The same measure for `O=P(Oc1ccccc1)(Oc1ccccc1)Oc1ccccc1`: “inactive”; for `O=[N+]([O-])c1c(Cl)c(Cl)c(Cl)c(Cl)c1Cl`: “inactive”. The result for `Cc1cc(Cl)ccc1OCCCC(=O)O` reads “inactive”; that for `O=[N+]([O-])c1ccc(O)c([N+](=O)[O-])c1`, “inactive”. Turning to `Nc1c(Cl)cc([N+](=O)[O-])cc1Cl`, the Potency entry is “inactive”. The same measure for `Cc1cc(C)cc(C)c1`: “inactive”.
